# Results reported in ChEMBL document CHEMBL2218924, “A broad activity screen in support of a chemogenomic map for kinase signalling research and drug discovery” (Biochem J, 2013).
# Molecular target: Platelet-derived growth factor receptor alpha (Homo sapiens) (UniProt P16234)
# Conditions: at 10 µM
# Sequence of Platelet-derived growth factor receptor alpha (Homo sapiens) (P16234 whole entry): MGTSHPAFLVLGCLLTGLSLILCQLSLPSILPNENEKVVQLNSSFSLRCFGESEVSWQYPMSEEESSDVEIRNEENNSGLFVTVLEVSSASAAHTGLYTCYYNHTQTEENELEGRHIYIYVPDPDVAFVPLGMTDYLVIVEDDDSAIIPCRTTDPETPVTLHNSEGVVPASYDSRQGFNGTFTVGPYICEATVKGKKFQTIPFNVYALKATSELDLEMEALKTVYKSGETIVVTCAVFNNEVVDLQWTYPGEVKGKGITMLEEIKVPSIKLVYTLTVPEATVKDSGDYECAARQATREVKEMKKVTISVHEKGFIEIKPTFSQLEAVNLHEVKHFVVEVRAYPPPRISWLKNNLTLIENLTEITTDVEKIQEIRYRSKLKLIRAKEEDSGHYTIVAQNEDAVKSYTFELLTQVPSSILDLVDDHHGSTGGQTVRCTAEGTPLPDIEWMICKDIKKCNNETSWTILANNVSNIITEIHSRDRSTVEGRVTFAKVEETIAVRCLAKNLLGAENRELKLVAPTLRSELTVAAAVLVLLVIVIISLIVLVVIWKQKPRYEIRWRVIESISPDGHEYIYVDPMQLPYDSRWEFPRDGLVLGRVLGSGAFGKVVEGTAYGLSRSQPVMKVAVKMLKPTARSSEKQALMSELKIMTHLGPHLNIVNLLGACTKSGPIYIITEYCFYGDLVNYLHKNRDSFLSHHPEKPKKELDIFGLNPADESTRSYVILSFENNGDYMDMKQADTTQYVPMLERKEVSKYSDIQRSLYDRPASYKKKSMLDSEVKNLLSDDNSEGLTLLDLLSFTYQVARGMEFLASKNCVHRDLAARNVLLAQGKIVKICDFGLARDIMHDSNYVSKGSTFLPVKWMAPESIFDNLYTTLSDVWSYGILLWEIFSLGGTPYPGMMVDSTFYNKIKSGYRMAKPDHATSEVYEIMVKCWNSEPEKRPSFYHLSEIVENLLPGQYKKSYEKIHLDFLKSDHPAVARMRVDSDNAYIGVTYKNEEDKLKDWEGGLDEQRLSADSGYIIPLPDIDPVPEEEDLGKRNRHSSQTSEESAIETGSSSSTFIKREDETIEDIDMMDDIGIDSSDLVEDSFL
row,SMILES,residual activity [%]
1,COc1ccc2c(c1)c(C1=C(c3c[nH]c4ccccc34)C(=O)NC1=O)cn2CCCN(C)C,66
2,Nc1ncnc2c1cnn2-c1ccccc1,101
3,c1ccc(-c2cnc(Nc3ccc(OCCN4CCCC4)cc3)s2)cc1,1
4,NCCNc1ncc(C(N)=O)c(Nc2cccc(C(F)(F)F)c2)n1,74
5,O=C(O)/C=C/c1cc(Br)c(Br)c(Br)c1Br,103
6,O=C1Cc2c([nH]c3ccc([N+](=O)[O-])cc23)-c2ccccc2N1,112
7,COc1cc2ncnc(Nc3cccc(Cl)c3)c2cc1OC,87
8,CCN(CC)CCNC(=O)c1c(C)[nH]c(/C=C2\C(=O)Nc3ccc(Cl)cc32)c1C,1
9,COc1cc2nccc(Oc3ccc(NC(=S)NC(=O)c4ccccc4C)cc3)c2cc1OC,2
10,CN(C)S(=O)(=O)c1ccc2c(c1)/C(=C/c1cc3c([nH]1)CCCC3)C(=O)N2,29
11,O=C1NC(=O)C(c2c[nH]c3ccccc23)=C1c1c[nH]c2ccccc12,77
12,O=C(c1ccccc1)c1ccc(N2CCOCC2)cc1O,92
13,CCOC(=O)c1c(C)[nH]c(/C=C2\C(=O)Nc3ccccc32)c1C,45
14,N#C/C(=C\c1ccc(O)c(O)c1)C(=O)NCc1ccccc1,100
15,O=C(Nc1ccc(Cl)cc1)c1ccccc1NCc1ccncc1,7
16,Nc1ncnc2[nH]nc(Nc3ccc(F)cc3)c12,111
17,COc1ccc(-c2cnc3c(-c4ccsc4)cnn3c2)cc1,92
18,Cn1c2ccccc2c2c3c(c4c5ccccc5n(CCC#N)c4c21)CNC3=O,76
19,CCCCc1c(-c2ccc(OC)cc2)[nH]c2nccnc12,111
20,Cn1sc(=O)n(Cc2ccccc2)c1=O,100
21,COc1cc2c(cc1OC)-c1n[nH]c(Nc3cccc(F)c3)c1C2,1
22,O=C(c1cc2cc(O)ccc2[nH]1)c1cc2cc(O)ccc2[nH]1,6
23,CC(C)(C)n1nc(Cc2cccc3ccccc23)c2c(N)ncnc21,72
24,Nc1ncnc2c1c(-c1ccc(Oc3ccccc3)cc1)cn2C1CCCC1,4
25,O=C1NC(=O)c2c1c1c3ccccc3[nH]c1n1cncc21,92
26,NC(=O)Nc1sc(-c2ccc(F)cc2)cc1C(N)=O,20
27,O=C1Nc2ccc(Cl)cc2/C1=C/c1cc(Cl)c(O)c(Cl)c1,10
28,CCCC(=O)Oc1ccc2[nH]c(C(=O)c3cc4ccccc4[nH]3)cc2c1,85
